# Screening data as filed in PubChem.
# TSG101-PTAP inh = qHTS Assay for Iinhibitors of HIV-1 Budding by Blocking the Interaction of PTAP/TSG101 | Fluorescence polarization, FITC-PTAP peptide / Tsg101 binding | Potency, µM (titrated, usually from 115 µM), for inactives: at the highest dose activity change, negative = inhibition, hits mostly inhibitors | 340,000 tested, under 10 active | AID 493005, 2010; active = well fitted inhibition curve with a large enough effect in the main read-out, with a control signal flat, not every such curve was filed as active; inconclusive = small, poorly fitted or top-dose-only effect, or effect the other way, or a change in a side signal; inactive = no such curve, though single readings can be large or run the other way; also: potency is read from the fitted curve at half-maximal effect; % of control where 0% means no effect
#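 Steps: Tsg101 binding domain dispensed (10 uM final), compounds pinned in DMSO, FITC-labeled PTAP-motif peptide added (50 nM final); after 20 min binding at room temperature, polarization measured.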
# USP2a inh = qHTS Assay for Inhibitors of Ubiquitin-specific Protease USP2a Using CHOP2 as the Reporter; Ubiquitin carboxyl-terminal hydrolase 2 (Homo sapiens), O75604; USP2 core, Ub-CHOP2 coupled fluorogenic reporter, 485/531; Potency, µM (doses to about 38.3 µM), for the others: top-dose activity change, negative = inhibition, hits mostly inhibitors; actives 0.01% (n = 330,000); AID 463254, 2010;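 also: potency is read from the fitted curve at half-maximal effect; plate controls were DMSO wells for no effect and full inhibition by NEM control for full effect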
#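 USP2 core (10nM final) preincubated 30min RT with compound in 20mM Tris-HCl pH 8.0, 2mM CaCl2, 2mM beta-mercaptoethanol, 0.05% CHAPS; 25nM Ub-CHOP2 plus 25nM reporter substrate added, fluorescence (Ex485/Em531) read after 60min.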
# GLS inhibitor = qHTS for Inhibitors of Glutaminase (GLS); GLS enzymatic activity, qHTS titration; Potency, µM (doses to about 45.5 µM), without a hit: at the highest dose activity change, negative = inhibition, most hits filed as inhibitors; Glutaminase kidney isoform, mitochondrial (Homo sapiens), O94925; AID 624170, 2012; actives 0.21% (n = 410,000); also: potency is read from the fitted curve at half-maximal effect; % is scaled to controls: 0 for no effect and ±100 for the full control effect
#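 hKGA in 45 mM KH2PO4 (pH 8.2), 0.02% Tween-20 with compound, then 1mM L-Glutamine (stock as added) plus glutamate oxidase/HRP/Amplex red coupling mix. Fluorescence read initially and after 30 min at RT; signal change reflects glutamate formation.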
# miR-21 act = qHTS Assay for Modulators of miRNAs and/orActivators of miR-21; HeLa miR-21 FLuc reporter, luciferase, 48 h; Potency, µM (top dose mostly 38.3 µM), inactives show at the top dose activity change, positive = activation, usual class: activators; 340,000 tested, under 10 active; AID 2288, 2010;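 also: % of control where 0% means no effect; miR-21 action dims this reporter so a rising signal means less miR-21 action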
#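 Using DMEM plus 10% FBS, HeLa miR-21-FLuc cells are incubated with test compounds (final up to about 40uM) for 48 hours; firefly luciferase signal is then imaged following reagent-mediated lysis.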
# Eya2 inh = qHTS Assay for Inhibitors of the Phosphatase Activity of Eya2; actives 0.006% (n = 330,000); recombinant Eya2, OMFP fluorescence dephosphorylation (OMFP is methylfluorescein phosphate); Potency, µM (highest dose often 76.9 µM), for inactives: at the highest dose activity, negative = inhibition, hits mostly inhibitors; AID 488837, 2010; Protein phosphatase EYA2 (Homo sapiens), O00167; also: potency is read from the fitted curve at half-maximal effect; % is scaled to controls: 0 for no effect and ±100 for the full control effect
# Target sequence (O00167 whole entry, looked up): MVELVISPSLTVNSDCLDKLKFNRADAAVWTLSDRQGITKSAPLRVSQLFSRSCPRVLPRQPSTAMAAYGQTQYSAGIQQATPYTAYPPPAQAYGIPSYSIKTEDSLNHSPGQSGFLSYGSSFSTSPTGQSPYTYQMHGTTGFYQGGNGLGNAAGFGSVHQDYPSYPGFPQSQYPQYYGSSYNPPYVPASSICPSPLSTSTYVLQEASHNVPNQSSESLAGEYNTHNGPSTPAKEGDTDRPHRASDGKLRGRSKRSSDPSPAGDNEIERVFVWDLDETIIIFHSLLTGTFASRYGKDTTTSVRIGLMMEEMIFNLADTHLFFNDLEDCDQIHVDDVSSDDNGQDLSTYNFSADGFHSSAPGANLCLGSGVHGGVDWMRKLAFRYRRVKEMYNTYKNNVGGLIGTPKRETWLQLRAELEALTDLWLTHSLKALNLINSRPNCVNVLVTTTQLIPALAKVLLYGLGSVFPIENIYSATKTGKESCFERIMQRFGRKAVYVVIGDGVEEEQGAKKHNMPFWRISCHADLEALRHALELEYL
#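 Eya2 protein (added as 0.2 uM solution) was preincubated with compound for 10 min at ambient temperature in 50 mM HEPES pH 7.5, 50 mM NaCl, 5 uM MgCl2, 0.05% BSA, 1 mM DTT. OMFP (added at 50 uM) then reacted 10 min; fluorescence read at 485/525 nm.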
# PTHR1 ag = qHTS for PTHR1 Agonists: Primary Screen | HEK293 GP2 PTHR1 cells, GloSensor cAMP luminescence, 1 h | actives 0.075% (n = 410,000) | Parathyroid hormone/parathyroid hormone-related peptide receptor (Homo sapiens), Q03431 | Potency, µM (titrated, usually from 115 µM), for inactives: at the top dose activation, actives largely listed as activators; also: potency is read from the fitted curve at half-maximal effect; nearly all actives have a fitted effect of over 55% in size
#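 HEK-293-derived GP2 cells expressing PTHR1 and a GloSensor cAMP reporter, 3,000/well, plated overnight, given luciferin plus IBMX (each 0.5 mM as added) for 1 h at 37 °C, then compound for 1 h at 37 °C. Luminescence was read after 15 min at room temperature.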
# Numbers without * were called inactive; i = inactive; ? = inconclusive; . = no result shown. A selection: hits, their analogues and other compounds. The true share with any hit is near 0.24%. Unless noted, calls follow the shape of the dose curve; as a rule, active = well fitted curve in the direction sought with a large enough effect; inconclusive = small, poorly fitted or top-dose-only effect, or another doubt; inactive = no such curve, though single readings can be large; an effect the other way counts as inactive or inconclusive.
SMILES,TSG101-PTAP inh,USP2a inh,GLS inhibitor,miR-21 act,Eya2 inh,PTHR1 ag
CCOc1cccc(/C=N/NC(=O)CC2C(=O)NN=C2C)c1O (configuration not stated),0%,-2%,5.6µM*,0%,-9%,i
Cc1nn(-c2ccccc2)c(Cl)c1/C=N/NC(=O)OC(C)(C)C,-3%,0%,9%,-30%,-20%,-16%
Cc1ccccc1-c1cn(-c2ccccc2)c(=S)[nH]1,-1%,0%,11µM*,10%,4%,-8%
CSc1nc(NCCN(C)C)c2sc3nc(-c4ccco4)c4c(c3c2n1)CCC4,-2%,.,-19%,.,.,-22%
Cc1ccc(S(=O)(=O)N2[C@@H](c3ccccc3F)C(C(=O)O)=CC[C@H]2c2ccc(Cl)c(Cl)c2)cc1,-8%,11µM*,18%,.,?,i
O=C(O)C1Nc2c(Cl)cc(Cl)c(Cl)c2C2C=CCC12 (configuration not stated),-11%,.,?,.,.,i
Cc1nn(-c2ccccc2)c(Cl)c1/C=N/Nc1ccc(Cl)c(C(=O)O)c1,-3%,0%,16µM*,-34%,-5%,-44%
CC(C)CC(NC(=O)CNC(=O)C(Cc1ccc(O)cc1)NC(=O)C(CO)NC(=O)C(Cc1c[nH]c2ccccc12)NC(=O)C(Cc1cnc[nH]1)NC(=O)C1CCC(=O)N1)C(=O)NC(CCCN=C(N)N)C(=O)N1CCCC1C(=O)NCC(N)=O (configuration not stated),.,.,35%,.,.,.
O=C(Nc1ccc(N2CCN(c3ccc(O)cc3)CC2)cc1)Oc1ccccc1,-10%,-1%,16%,0%,-19%,i
Nc1ccc(OC(=O)Nc2ccc(O)cc2)cc1,0%,-5%,14µM*,27%,?,i
CSc1nc(N(C)CCO)c2sc3nc(-c4ccco4)c4c(c3c2n1)CCC4,-13%,0%,13µM*,-7%,-16%,-57%
CC[C@H]1OC(=O)C[C@@H](O)[C@H](C)[C@@H](O[C@@H]2O[C@H](C)C[C@H](N(C)C)[C@@H]2O)[C@@H](CC=O)C[C@@H](C)C(=O)/C=C\[C@]2(C)O[C@H]2[C@@H]1C,.,.,2%,.,.,.
COC(=O)c1ccc2c(=O)n(CCc3ccc(S(N)(=O)=O)cc3)c(SCC(=O)C(C)(C)C)nc2c1,.,.,-2%,17%,.,-4%
O=C(Nc1cccc(C(F)(F)F)c1)Oc1ccccc1N1CCOCC1,1%,1%,20%,2%,-4%,i
COc1ccc(NC(=O)c2cc3c(COC(C)=O)cnc(C)c3oc2=Nc2cccc(C(=O)O)c2)c(OC)c1,-6%,1%,10µM*,0%,-5%,-21%
O=S(=O)(c1ccc(Cl)cc1)c1nc(-c2cccs2)oc1SCc1ccccc1F,.,.,0%,-2%,.,-8%
CSc1nc(SCC(=O)O)c2sc3nc(-c4ccccc4)c4c(c3c2n1)CCC4,-7%,4%,14µM*,-5%,-17%,-38%
COc1ccccc1CNC(=O)Cn1c(-c2cccs2)cc2cc(F)ccc21,.,.,-2%,-5%,.,50µM*
OCC1OC([S-])[C@H](O)C(O)C1O.[Au+] (some centres not stated),.,.,11µM*,.,.,.
Cc1cc(C)cc(NC(=O)Oc2ccccc2N2CCCCC2)c1,-1%,4%,10µM*,6%,-1%,i
COc1cc(C(=O)N/N=C/c2ccc(OC(=O)c3ccccc3)c(OC)c2)ccc1O,0%,0%,-5%,-8%,-10%,-69%
COc1cc(/C=N/NC(=O)CC2C(=O)NN=C2C)ccc1O (configuration not stated),2%,3%,21%,1%,17%,30%
CCOC(=O)C1Nc2ccc(Br)cc2C2C=CCC12 (configuration not stated),-3%,-1%,1%,0%,-2%,-9%
CC(NC(=O)/C(C#N)=C/c1ccco1)c1ccccc1 (configuration not stated),-3%,2%,-2%,-13%,9%,i
Cc1ccc(S(=O)(=O)c2cn(C)c3cc(N4CCCC(C)C4)c(F)cc3c2=O)c(C)c1 (configuration not stated),.,.,-3%,10%,.,-3%
SMILES,TSG101-PTAP inh,USP2a inh,GLS inhibitor,miR-21 act,Eya2 inh,PTHR1 ag
CCOc1ccc(NC(=O)N2CCN(S(=O)(=O)c3ccc4c(ccn4C)c3)CC2)cc1,.,.,6%,11%,.,i
Cc1cc(C(F)(F)F)n2[nH]c(=O)c(N=Nc3ccccc3)c2n1,0%,-17%,0%,-7%,-4%,18µM*
CC[n+]1c(/C=C/C=C2/N(C)c3ccccc3C2(C)C)sc2ccccc21,.,.,.,.,12%,.
Cc1cc2ccccn2c1C(=O)c1ccc(N/N=C/c2ccc(C(=O)O)cc2)c([N+](=O)[O-])c1,-11%,0%,10µM*,-4%,-7%,-16%
COc1ccc(/C=C\c2nc(=O)c3ccccc3o2)cc1,3%,-2%,0%,12%,14%,-33%
O=C(O)c1ccccc1N/N=C/c1c(Sc2nnnn2-c2ccccc2)nc2ccccn2c1=O,14%,3%,11µM*,-5%,?,-16%
O=c1nc(/C=C/c2ccc(O)c(O)c2)oc2ccccc12,-4%,5%,5.6µM*,-38%,-7%,-29%
COc1cc(/C=N/NC(=O)c2cc(O)cc(O)c2)ccc1OC(=O)c1ccccc1,-8%,-2%,13µM*,-3%,3%,i
Cc1ccc(-c2cn(-c3ccccc3)c(=S)[nH]2)cc1C,-7%,-11%,6%,-36%,7%,-19%
Cc1cc(C)n2[nH]c(=O)c(N=Nc3ccccc3)c2n1,-7%,-3%,-1%,-4%,-23%,i
OCC1OC(O)C(O)C(O)C1O (configuration not stated),.,.,-11%,.,.,.
O=C(N/N=C/c1ccoc1)c1cc(O)cc(O)c1,0%,-2%,13µM*,-2%,-6%,-8%
CC(NC(=O)/C(C#N)=C1\N=C(NC(=O)c2ccco2)c2ccccc21)c1ccccc1 (configuration not stated),0%,-2%,16%,-1%,56µM*,-3%
